An excerpt weighted towards active compounds, which were near 1.2% of everything screened.
USP1 inh = inhibitors of human USP1/UAF1 deubiquitinase | O94782 | AID 743255 | recombinant USP1/UAF1, Ub-Rhodamine cleavage fluorescence | Potency, µM (highest dose often 57.1 µM), without a hit: at the highest dose activity change, negative = inhibition, actives largely listed as inhibitors | 390,000 compounds, 0.23% hits; note: % is set by controls: 0 for no effect and ±100 for the full control effect; nearly all actives have a fitted effect of over 60% in size
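Step one: compound is pinned into 1nM USP1/UAF1 in HEPES pH 7.8 buffer with TCEP. Step two: 15 min room-temperature incubation. Step three: Ub-Rho (150nM final) starts cleavage, tracked by fluorescence over six one-minute reads.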
EPAC2 agonist = activates human EPAC2 exchange factor; Q8WZA2; Potency, µM (series often up to 154 µM), for the others: top-dose activation, most hits filed as activators; EPAC2 activation, biochemical qHTS; response scale: 100% = 6.5 mM cAMP response; 360,000 compounds, 0.079% hits; note: nearly all actives have a fitted effect of over 50% in size
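In this primary screen, activation is scored as increased exchange of BODIPY-GDP from Rap1B by 100 nM EPAC2, with 50 uM GDP as competitor. Signal is normalized to the 6.5 mM cAMP agonist control.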
EPAC2 antag = antagonists of human EPAC2. Potency, µM (highest dose often 114 µM), for the others: at the top dose activity, negative = inhibition, actives largely listed as inhibitors. AID 720708. EPAC2 GEF exchange of Rap1B-BODIPY-GDP, fluorescence. Q8WZA2. 360,000 compounds, 0.18% hits; note: % is set by controls: 0 for no effect and ±100 for the full control effect; nearly all actives have a fitted effect of over 45% in size
EPAC1 ag = activates human EPAC1 exchange factor; Potency, µM (doses to about 154 µM), for inactives: top-dose activation, actives largely listed as activators; EPAC1 agonist qHTS, biochemical assay; response scale: 100% = response to 6.5 mM cAMP; 360,000 compounds, 0.073% hits; AID 720707; O95398; note: nearly all actives have a fitted effect of over 60% in size
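EPAC1 100 nM, Rap1B–BODIPY-GDP 250 nM, unlabeled GDP 50 uM; compound titration; 5 min RT; kinetic read ex480/em540 at 5-min intervals ×30 min; data normalized to 6.5 mM cAMP agonist control.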
VDR inh = vitamin D3 receptor (human) inhibition | 400,000 compounds, 0.93% hits | Potency, µM, inactives show max response, negative = inhibition, usual class: inhibitors | AID 504847 | VDR-SRC2-3 peptide fluorescence polarization, 2 h | P11473; note: % is set by controls: 0 for no effect and ±100 for the full control effect
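Fluorescence polarization assay measuring small-molecule disruption of VDR binding to the coregulator peptide SRC2-3. Compounds were pin-transferred (23 nl) into the reagent mix and incubated 2 h at room temperature before reading.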
EPAC1 antagonist = blocks human EPAC1 exchange factor | O95398 | EPAC1 GEF assay, Rap1b-BODIPY-GDP exchange fluorescence | Potency, µM (titrated, usually from 115 µM), inactives show at the highest dose activity change, negative = inhibition, usual class: inhibitors | 360,000 compounds, 0.14% hits;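 note: plate controls were vehicle for no effect and positive control for full effect; nearly all actives have a fitted effect of over 50% in size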
The depositor's hits bear a star; ? = inconclusive; · = no result given; ! = not active in a repeat; [ ] = dose if it differs, or a comment. Calls come from the whole dose curve; as a rule, active = well fitted curve in the direction sought with a large enough effect; inconclusive = small, poorly fitted or top-dose-only effect, or another doubt; inactive = no such curve, though single readings can be large; an effect the other way counts as inactive or inconclusive. Potency is the fitted concentration of half-maximal effect.

SMILES	USP1 inh	EPAC2 agonist	EPAC2 antag	EPAC1 ag	VDR inh	EPAC1 antagonist
COC(=O)C(O)C(O)(CCC(C)C)C(=O)OC1C(OC)=CC23CCCN2CCc2cc4c(cc2C13)OCO4 (stereo not given)	·	·	·	·	4%	·
CN(C)C(=S)SSC(=S)N(C)C	?	0%	-9%	-7%	2.5µM*!	0%
C[C@H](NC(=O)[C@@H](N)Cc1ccc(O)cc1)C(=O)NCC(=O)N(C)[C@@H](Cc1ccccc1)C(=O)N[C@H](CO)CCS(C)=O (stereo not given in full)	·	·	·	·	-1%	·
O=CN1CCCCC1C1CC[C@H]2CCCCN2C1 (stereo not given in full)	·	·	·	·	-4%	·
CC(C)[C@H](NC(=O)[C@H](CC(=O)O)NC(=O)[C@H](Cc1ccccc1)NC(=O)[C@@H](C)NC(=O)[C@@H](N)Cc1ccc(O)cc1)C(=O)N[C@H](C(=O)NCC(N)=O)C(C)C	·	·	·	·	9%	·
O=[N+]([O-])c1ccc(N2CCCCC2)c2ncccc12	-12%	22%	-21%	8%	1%	-27%
C=C(C)[C@@]12OC3(c4ccccc4)O[C@@H]1[C@@H]1[C@@H]4O[C@]4(CO)[C@@H](O)[C@]4(O)C(=O)C(C)=C[C@H]4[C@@]1(O3)[C@H](C)[C@H]2OC(=O)/C=C/C=C/c1ccccc1	·	·	·	·	-1%	·
CN(C)c1ccc(C=C(C#N)C#N)cc1	4%	14%	-2%	12%	-2%	-2%
COc1ccc(C(SCC(NC(=O)OCc2ccccc2)C(=O)O)c2ccc(OC)cc2)cc1 (stereo not given)	-2%	3%	14µM*	-4%	·	-4%
O=[N+]([O-])c1ccc(N2CCCCCC2)c2nonc12	28µM*	100µM*	42%	100µM*	0%	67%
Cc1cc2c(C(C)C)c(O)c(O)c(C=O)c2c(O)c1-c1c(C)cc2c(C(C)C)c(O)c(O)c(C=O)c2c1O	·	·	·	·	6.3µM*	·
CN(C)C(=S)SC(=S)N(C)C	·	·	·	·	28µM*	·
O=C1NC(=O)C(=O)C(=O)N1	·	·	·	·	3.2µM*	·
O=C1C(=Cc2cn(-c3ccccc3)nc2-c2ccc(OCc3ccc(Cl)cc3)cc2)SC(=S)N1CCS(=O)(=O)O	·	25%	44%	7%	·	?
CC(=O)Nc1ccc(N(C(=O)Cn2nnc3ccccc32)C(C(=O)NC2CCCC2)c2ccc(O)c(O)c2)cc1 (stereo not given)	-23%	3%	-4%	6%	12%	?
CN(C)C(=O)Nc1ccc(-n2nc(C(C)(C)C)oc2=O)c(Cl)c1	·	·	·	·	-1%	·
Cc1ccc2c(c1)Cc1c(C(=O)NN3CCCCC3)nn(-c3ccc(Cl)cc3Cl)c1-2	·	·	·	·	0%	·
Cc1c(C=O)c2ccccc2n1Cc1cccc(F)c1	-16%	4%	-8%	-2%	20µM*	-7%
O=C(CCl)c1ccc(Oc2ccc(C(=O)CCl)cc2)cc1	·	·	·	·	7.1µM*	·
O=C1NC(=S)NC(=O)C1=Cc1ccc(OCc2ccccc2)cc1	?	6%	1%	-3%	40µM*	-14%
O=C1NC(=O)C(=Cc2coc3ccccc3c2=O)C(=O)N1	?	10%	-4%[57.1 µM]	1%	?	0%
O=C(C[C@@H]1C[C@@H]2c3cc(NS(=O)(=O)c4ccc(F)cc4)ccc3O[C@@H]2[C@H](CO)O1)N1CCc2ccccc2C1	?	9%	-25%	9%	·	-8%
